From PubChem BioAssay
Shown are actives, neighbours in structure and some others; about 12% of the full set was active somewhere.
BAZ2B block = blocks human BAZ2B; AID 504333; AlphaScreen BAZ2B-H3K14Ac peptide displacement; Q9UIF8; 360,000 compounds, 4.4% hits; Potency, µM (highest dose often 114 µM), without a hit: at the top dose activity change, negative = inhibition, hits mostly inhibitors; also: % is scaled to controls: 0 for no effect and ±100 for the full control effect; nearly all actives have a fitted effect of over 60% in size
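BAZ2B 50 nM plus b-H3(5-23)K14Ac 50 nM, PBS pH 7.4/0.01% Tween-20, 30 min RT; compound added (max 110 uM), 30 min RT; streptavidin donor/Ni-chelate acceptor beads 10 ug/mL final, 20 min dark; AlphaScreen read.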
G9a block = blocks human histone lysine methyltransferase G9a; 350,000 compounds, 8.8% hits; Q96KQ7; AID 504332; G9a H3K9 monomethylation, AlphaScreen, 2 h; Potency, µM (top dose mostly 102 µM), for inactives: at the top dose activity, negative = inhibition, usual class: inhibitors; also: % is scaled to controls: 0 for no effect and ±100 for the full control effect; nearly all actives have a fitted effect of over 75% in size
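Using a bead-based AlphaScreen, monomethylated H3K9 product from 2 h room-temperature reactions (G9a 20 nM, peptide 500 nM, SAM 20 uM) was detected with 0.5 ug/mL rabbit anti-H3K9me1 antibody.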
HP1b binding inh = inhibitors of HP1-beta chromodomain binding to methylated histone tails. AlphaScreen HP1-beta / biotin-H3K9me3 peptide binding. Potency, µM (titrated, usually from 114 µM), for inactives: top-dose activity change, negative = inhibition, most hits filed as inhibitors. 390,000 compounds, 0.56% hits; also: nearly all actives have a fitted effect of over 70% in size
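AlphaScreen: HP1-beta (50 nM) preformed 30 min with biotin-H3(1-18)K9me3 peptide (50 nM) in PBS pH 7.4, 0.01% Tween-20. Compound added for 30 min at RT, then streptavidin donor/nickel chelate acceptor beads (10 ug/mL) for 30 min.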
Sfp PPTase inh = inhibitors of Bacillus subtilis Sfp phosphopantetheinyl transferase; Q9F4F7; Biochemical Sfp PPTase activity, qHTS; Potency, µM, for inactives: largest response in the series, negative = inhibition, hits mostly inhibitors; 310,000 compounds, 3.5% hits; AID 1490;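 also: the enzyme is Sfp with the accession as filed and its product quenches rhodamine fluorescence; 0% = enzyme reaction without inhibitor and -100% = no enzyme wells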
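With Hepes-Na pH 7.6 buffer containing 10 mM MgCl2, Sfp (15 nM) modified BHQ-2-YbbR (12.5 uM) using rhodamine-CoA (5 uM). Two reads 30 minutes apart at 525/598 nm yielded each well's rate.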
L3MBTL1 inh = inhibitors of human L3MBTL1 | AlphaScreen L3MBTL1–H3K9me1 peptide binding | 230,000 compounds, 0.66% hits | Potency, µM (top dose mostly 57.1 µM), inactives show at the top dose activity, negative = inhibition, most hits filed as inhibitors; also: % is scaled to controls: 0 for no effect and ±100 for the full control effect; nearly all actives have a fitted effect of over 60% in size
Target sequence (Q9Y468 whole entry, looked up): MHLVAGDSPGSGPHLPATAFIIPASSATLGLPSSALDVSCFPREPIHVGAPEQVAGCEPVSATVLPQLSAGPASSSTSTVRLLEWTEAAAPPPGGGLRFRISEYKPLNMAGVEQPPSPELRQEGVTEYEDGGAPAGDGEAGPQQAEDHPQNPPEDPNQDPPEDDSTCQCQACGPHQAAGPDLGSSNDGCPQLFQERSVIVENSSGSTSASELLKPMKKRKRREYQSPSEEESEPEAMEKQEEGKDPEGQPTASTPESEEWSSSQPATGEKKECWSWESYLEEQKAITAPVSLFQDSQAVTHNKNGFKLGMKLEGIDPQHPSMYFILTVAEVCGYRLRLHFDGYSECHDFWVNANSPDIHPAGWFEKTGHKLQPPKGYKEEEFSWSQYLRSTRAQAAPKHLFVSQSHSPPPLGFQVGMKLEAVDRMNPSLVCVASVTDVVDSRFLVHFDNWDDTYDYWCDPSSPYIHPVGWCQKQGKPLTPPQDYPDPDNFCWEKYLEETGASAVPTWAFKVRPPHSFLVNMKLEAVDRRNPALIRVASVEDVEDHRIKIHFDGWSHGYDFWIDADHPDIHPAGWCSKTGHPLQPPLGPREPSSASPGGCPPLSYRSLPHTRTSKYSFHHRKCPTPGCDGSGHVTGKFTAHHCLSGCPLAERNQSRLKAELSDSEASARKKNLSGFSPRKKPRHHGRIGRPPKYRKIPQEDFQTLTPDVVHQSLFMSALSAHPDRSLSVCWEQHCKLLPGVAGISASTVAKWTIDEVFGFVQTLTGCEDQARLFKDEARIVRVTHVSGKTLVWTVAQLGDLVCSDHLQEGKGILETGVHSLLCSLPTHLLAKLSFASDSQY
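L3MBTL1 (50 nM) pre-complexed 30 min with biotinylated H3(1-15)K9me1 peptide (75 nM), then compounds added for 30 min at room temperature; AlphaScreen streptavidin donor/nickel chelate acceptor beads (10 ug/mL final) read after 30 min dark incubation.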
JMJD2A Tudor inh = inhibitors of human JMJD2A Tudor domain | O75164 | AlphaScreen JMJD2A-Tudor / H3K4me3 peptide binding | Potency, µM (titrated, usually from 114 µM), inactives show at the highest dose activity change, negative = inhibition, hits mostly inhibitors | 390,000 compounds, 4.4% hits | AID 504339; also: % is scaled to controls: 0 for no effect and ±100 for the full control effect; nearly all actives have a fitted effect of over 50% in size
Numbers without * were called inactive; ? = inconclusive; / = no result shown; [ ] = dose if it differs, or a comment. Calls follow the shape of the dose curve; as a rule, active = well fitted curve in the direction sought with a large enough effect; inconclusive = small, poorly fitted or top-dose-only effect, or another doubt; inactive = no such curve, though single readings can be large; an effect the other way counts as inactive or inconclusive. Potency is read from the fitted curve at half-maximal effect.

SMILES	BAZ2B block	G9a block	HP1b binding inh	Sfp PPTase inh	L3MBTL1 inh	JMJD2A Tudor inh
O=C(c1noc2c1CCc1ccccc1-2)N1CCOCC1	1%	12%[12.7 µM]	16%	12%	8%	-4%
Cc1ccc2oc(-c3cc(NC(=O)CC(C)C)ccc3Cl)nc2c1	8%	-3%[59 µM]	24%	/	/	-3%
CCCN1CCN(CCCNC(=O)c2ccc3c(c2)NC(=O)c2ccccc2S3)CC1	-8%[57.1 µM]	-10%	12%	7%	/	-12%
CN(C)c1ccc(-c2nccc(NCCN3CCOCC3)n2)cc1	/	/	/	-7%	/	/
N[C@@H](C(=O)O)[C@@H](CC(=O)O)c1ccc(Cl)cc1	/	20%[59 µM]	/	-4%	/	/
COc1ccc2c(c1)Sc1ccccc1N2CCN(C)C	25µM*	?	32µM*	-15%	-13%	?
COc1ccccc1NC(=O)C1=C(C)NC(SCC(=O)c2ccc(C)cc2)=C(C#N)C1c1ccco1 (stereo not given)	-23%	?	/	45µM*	/	/
COc1ccc(C(=O)N2CCN(c3cccc(Cl)c3)CC2)cc1	-4%	-8%[59 µM]	38%	10%	9%	-15%
Cc1cccc(C)c1NC(=O)/C(=C/c1ccco1)c1ccccc1	-37%	32µM*	1%	22µM*	/	-18%
CC(C)C[C@@H](CNCC(=O)[C@H](C)NC(=O)c1[nH]cnc1C(=O)N[C@@H](C)CN)NC(=O)c1nc[nH]c1C(=O)N[C@@H](CC(=O)O)C(=O)O	/	/	?	/	/	79µM*
COc1cc(/C=C2\SC(=S)N(NS(=O)(=O)c3ccccc3)C2=O)cc(OC)c1OC	?	?	-14%	79µM*	?	?
CC(=O)c1ccc(-c2ccc(/C=C(/Sc3n[nH]c(C)n3)C(=O)O)o2)cc1	?	?	13%	10µM*	?	?
Cc1cc(NC(=O)Nc2nc3c(s2)CCCCCC3)ccc1Br	-4%	-10%[59 µM]	18%[57 µM]	/	/	-31%
COc1cccc(C(=O)Nc2nc(-c3ccncc3)cs2)c1	/	32µM*	7%	?	/	-16%
COc1ccc(CNc2nc3ccccc3n2Cc2ccc(C)cc2)cc1OC	?	79µM*	-2%	11%	-3%	-34%
O=S(=O)(Nc1ccc(-c2ccc(N3CCCC3)nn2)cc1)c1cccc(C(F)(F)F)c1	0%	3%[59 µM]	0%[57 µM]	/	/	-17%
O=C(c1cc(-c2ccc(Br)cc2)on1)N1CCOCC1	5%	-8%[59 µM]	13%	12%	/	-11%
COC1/C=C/OC2(C)Oc3c(C)c(O)c4c(O)c(c(/C=N/N5CCN(C)CC5)c(O)c4c3C2=O)NC(=O)/C(C)=C/C=C/C(C)C(O)C(C)C(O)C(C)C(OC(C)=O)C1C (stereo not given)	/	/	/	-30%	/	/
CSc1cccc(N2C(=O)N(CC(=O)NCc3ccccc3Cl)c3ccccc3S2(=O)=O)c1	-3%	0%[59 µM]	20%	/	/	-7%
c1ccc(COc2ccc(OCCCn3cncn3)cc2)cc1	-17%	-6%[59 µM]	52%	7%	22%[11.4 µM]	3%
O=C(/C=C/c1ccc(F)cc1)NC(=S)NNC(=O)[C@H]1C[C@@H]1c1ccccc1	-3%[57.1 µM]	35µM*	23%	19%	/	-14%
C#CCOCCOCCOCCNc1nc(N2CCN(C(=O)[C@H](CCCCN)n3cc(C(N)CO)nn3)CC2)nc(N2CCN(C(=O)[C@H](CCC(=O)O)n3cc(C(N)CC(C)C)nn3)CC2)n1 (stereo not given in full)	20µM*	?	/	?	/	/
Cc1ccsc1/C=C1\SC(=S)N(CC2CCCO2)C1=O (stereo not given)	10µM*	5µM*	45µM*	9%	?	10µM*
Cc1ccc2nsnc2c1NC(=S)NC(=O)c1ccco1	-27%	3.2µM*	-5%	50µM*	-1%	-28%
Cc1ccc(-c2nn3c(=O)cc(CN4CCN(C(=O)Nc5cc(Cl)ccc5C)CC4)nc3s2)cc1	12%	5%[59 µM]	17%[57 µM]	/	/	-15%
SMILES	BAZ2B block	G9a block	HP1b binding inh	Sfp PPTase inh	L3MBTL1 inh	JMJD2A Tudor inh
Nc1c(C(=O)c2ccccc2)sc2snc(SCC(=O)c3ccccc3)c12	-34%	6%[12.7 µM]	17%	40µM*	-6%	22%[11.4 µM]
CC(C)Nc1nc(-c2ccccn2)nc(-c2ccccc2)c1C#N	-5%	5%	2%	14%	5%	-14%
CCc1ccc(-c2nc(CSCC(=O)N3CCN(c4ccccn4)CC3)c(C)o2)cc1	50µM*	52%[59 µM]	-17%	-8%	-16%	?
COc1c(Cl)cc(C(=O)NN)cc1Cl	4%	/	30%	50µM*	14%	-4%
COc1ccc(S(=O)(=O)N2CCC(c3nnc(-c4ccccc4C)o3)CC2)c(OC)c1	-19%	8.9µM*	33%	/	/	-13%
O=[N+]([O-])c1ccc(N=NNc2ccccc2)cc1	28µM*	22µM*	?	-11%	/	25µM*
Oc1c(C(c2ccc(Cl)cc2Cl)N2CCN(c3ccccc3)CC2)sc2nc(-c3ccco3)nn12 (stereo not given)	-15%	11µM*	22%	/	/	-28%
CC(C)(C)NC(=S)NNC(=O)[C@H]1C[C@@H]1c1ccccc1	-2%	13%[59 µM]	40%	23%	4%	-12%
Cc1cc(OCCn2c(CCNC(=O)C3CCCCC3)nc3ccccc32)ccc1Cl	-3%	7%[59 µM]	31%	/	/	-11%
CCOC(=O)c1ccc(NC(=S)N(CCCN2CCN(CC)CC2)Cc2ccco2)cc1	-13%	-40%	-3%	-1%	5%	-29%
